We go through eleven compounds from PubChem BioAssay (NCATS).

The structures appear in SMILES notation. Records with an inconclusive call do not appear. Active and inactive are the calls of the source. Unless noted, how the calls were made is not given here. Starred links: 1 amine or outer side, 2 acyl side, 3 side chain; linkers in the order of their positions; H or OH if unused. Positions of bridges follow the written chain, without caps; N, C: chain ends. Non-standard residues stand in square brackets, D forms with d. Residues, ends and D or L forms follow the SMILES beside them. Chains are numbered I, II in the order given. Actinocin(9to1) = Cc1c2oc3c(C)ccc(C(=O)[*:1])c3nc-2c(C(=O)[*:2])c(N)c1=O; NMeV = CN[CH](C(=O)O)C(C)C; Sar = CNCC(=O)O

The target in experiment [1] is T1, Hexokinase-4 (Homo sapiens) + Glucokinase regulatory protein (Homo sapiens) (UniProt P35557+Q14397). The experiment is described as follows: qHTS assay for inhibitors of recombinant human GCK-GKRP interaction: ADP-Glo assay (AID 743206; active means well fitted curve in the direction sought with a large enough effect; an effect the other way counts as inactive or inconclusive;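 further: plate controls were DMSO plus enzyme for no effect and no enzyme for full effect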). In a few lines:
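GST-GCK and FLAG-GKRP (15 nM each in the dispensed mix, with 2 uM S6P) react with 0.4 mM ATP and 5 mM glucose (final) in Hepes pH 7.6 for 60 min at room temperature. ADP is measured by ADP-Glo luminescence.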
A general note: qHTS replaces the single test concentration by a dilution series.

Experiment [2] addresses T1, Hexokinase-4 (Homo sapiens) + Glucokinase regulatory protein (Homo sapiens). The experiment is described as follows: qHTS assay for inhibitors of recombinant human GCK-GKRP interaction: HTRF assay (AID 743207; active means well fitted curve in the direction sought with a large enough effect; an effect the other way counts as inactive or inconclusive;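 further: 0% = DMSO with GCK present and -100% = DMSO wells lacking GCK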). In a few lines:
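HTRF read-out (ex 320 nm; 615/665 nm emission) after 60 min RT equilibration of 5 nM GST-GCK, 5 nM FLAG-GKRP, 2 uM S6P, compound and anti-FLAG/anti-GST detection antibodies; signal normalized between DMSO wells with and without GCK.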

A short description of experiment [3]: qHTS Assay for Identifying Gametocytocidal Compounds (AID 743244; active means well fitted curve in the direction sought with a large enough effect; an effect the other way counts as inactive or inconclusive;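 further: on the % scale 0 is the no-effect control and ±100 the full control effect; actives lower the fluorescent signal which means gametocytes are killed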). The settings on record: P. falciparum 3D7 stage III-V gametocytes, alamarBlue, 72 h; max response: stronger effect = lower value. In a few lines:
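In this qHTS viability screen, late-stage 3D7 gametocytes are incubated with compound for 72 h, then with alamarBlue for 24 h; reduced resorufin fluorescence marks killing.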

The nature of experiment [4]: qHTS profiling of the MIPE4 collection as inhibitors of Plasmodium falciparum (3D7) proliferation (AID 743344).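 Further: scaled between DMSO vehicle wells and 0.29 µM artemisinin as full inhibition.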 The note with it: P. falciparum 3D7 in erythrocytes, SYBR Green DNA fluorescence, 72 h; at 28.5 µM (top of the series) unless noted. In a few lines:
(§1)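 Erythrocytes infected with P. falciparum (0.3% parasitemia, 2.5% hematocrit) incubated with compounds 72 h at 37 C, 5% CO2. Lysis with saponin/Triton buffer containing SYBR Green I, overnight at room temperature in the dark; DNA fluorescence (485/535 nm) normalised to 0.29 uM artemisinin and DMSO.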

The nature of experiment [5]: qHTS profiling of the MIPE4 collection as inhibitors of Plasmodium falciparum (DD2) proliferation (AID 743345). The note with it: P. falciparum Dd2 in erythrocytes, SYBR Green DNA, 72 h; at 28.5 µM (top of the series) unless noted. In a few lines: as §1
A short description of experiment [6]: qHTS profiling for inhibitors of Plasmodium falciparum (3D7) proliferation (AID 743322).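 Further: infected erythrocytes exposed to compound for 72 h before lysis; 100% = DMSO vehicle wells and 0% = 0.29 µM artemisinin.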 The note with it: P. falciparum 3D7 proliferation; at 28.7 µM (top of the series). In a few lines:
as §1

Experiment [7] can be described thus: qHTS profiling for inhibitors of Plasmodium falciparum (DD2) proliferation (AID 743323). The settings on record: lower = more inhibition; at 28.7 µM (top of the series). In a few lines:
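1536-well qHTS; infected RBCs 0.3% parasitemia/2.5% Hct final; cpd 72 h 37 C 5% CO2; lysis buffer + SYBR Green I, o/n RT dark; FI 485/535; norm. to 0.29 uM artemisinin and DMSO, plate-stack corrected.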

A short description of experiment [8]: qHTS profiling for inhibitors of Plasmodium falciparum (HB3) proliferation (AID 743324; active means well fitted curve in the direction sought with a large enough effect; an effect the other way counts as inactive or inconclusive;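 further: 100% = DMSO vehicle wells and 0% = artemisinin-treated control wells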). The settings on record: Plasmodium falciparum HB3 blood-stage proliferation; at 28.7 µM (top of the series). In a few lines: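 P. falciparum HB3 grown in erythrocytes (0.3% parasitemia, 2.5% hematocrit final) with compound for 72 h at 37 C, 5% CO2. Parasite DNA detected by SYBR Green after saponin/triton lysis overnight; normalized to 0.29 uM artemisinin and DMSO.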

T1 sequence (P35557 whole entry, looked up): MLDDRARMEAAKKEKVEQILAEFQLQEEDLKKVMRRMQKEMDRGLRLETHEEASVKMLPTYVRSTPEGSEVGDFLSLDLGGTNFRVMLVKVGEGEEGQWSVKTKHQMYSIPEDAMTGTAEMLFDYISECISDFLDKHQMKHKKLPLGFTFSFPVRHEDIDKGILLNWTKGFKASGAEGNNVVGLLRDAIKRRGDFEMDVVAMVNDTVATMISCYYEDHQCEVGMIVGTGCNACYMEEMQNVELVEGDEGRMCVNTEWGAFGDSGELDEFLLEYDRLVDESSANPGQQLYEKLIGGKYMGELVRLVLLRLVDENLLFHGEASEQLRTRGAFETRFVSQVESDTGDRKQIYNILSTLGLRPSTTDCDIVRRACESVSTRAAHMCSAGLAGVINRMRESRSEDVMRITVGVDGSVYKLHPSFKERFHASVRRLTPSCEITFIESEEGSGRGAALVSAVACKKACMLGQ
T1 sequence (Q14397 whole entry, looked up): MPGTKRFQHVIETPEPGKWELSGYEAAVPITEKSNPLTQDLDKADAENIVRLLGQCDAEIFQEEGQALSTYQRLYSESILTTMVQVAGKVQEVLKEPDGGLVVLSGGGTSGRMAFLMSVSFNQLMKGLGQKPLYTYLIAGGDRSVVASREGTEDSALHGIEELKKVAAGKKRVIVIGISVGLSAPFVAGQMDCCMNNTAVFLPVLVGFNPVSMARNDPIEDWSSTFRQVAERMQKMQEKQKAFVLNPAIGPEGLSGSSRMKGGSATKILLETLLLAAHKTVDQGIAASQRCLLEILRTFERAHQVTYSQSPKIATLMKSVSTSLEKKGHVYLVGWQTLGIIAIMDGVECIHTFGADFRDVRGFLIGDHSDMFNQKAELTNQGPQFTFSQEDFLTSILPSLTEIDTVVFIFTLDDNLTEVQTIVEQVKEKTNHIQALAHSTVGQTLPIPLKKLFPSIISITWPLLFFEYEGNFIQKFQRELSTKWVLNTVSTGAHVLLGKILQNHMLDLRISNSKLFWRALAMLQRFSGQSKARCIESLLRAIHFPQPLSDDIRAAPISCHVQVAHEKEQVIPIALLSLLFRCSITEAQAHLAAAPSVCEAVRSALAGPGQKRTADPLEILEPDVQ

Turning to `COc1ccc2cc([S+]([O-])Cc3ncc(C)c(OC)c3C)nc2c1`, the outcome in experiment [1] and in experiment [2] was inactive. Further, the max response in experiment [3] was 2.05% (inactive). In experiment [4], this compound registered a parasite growth, % of DMSO control of 32.2%. In experiment [5], the parasite growth remaining, % of DMSO control (lower = more inhibition) came to 87.1%.

With `Cc1c2oc3c(C)ccc(C(=O)NC4C(=O)NC(C(C)C)C(=O)N5CCCC5C(=O)N(C)CC(=O)N(C)C(C(C)C)C(=O)OC4C)c3nc-2c(C(=O)NC2C(=O)NC(C(C)C)C(=O)N3CCCC3C(=O)N(C)CC(=O)N(C)C(C(C)C)C(=O)OC2C)c(N)c1=O` (stereo not given) (I: TVP[Sar][NMeV] / II: TVP[Sar][NMeV]; ester I:1-I:C, II:1-II:C; linker I:N-II:N via Actinocin(9to1); configuration not given here), the remaining parasite growth % (stronger effect = lower value) in experiment [6] was -4%. The activity, percent of control in experiment [7] is -2.06%. Further, in experiment [8], the remaining proliferation (% of control), lower = more inhibition was -1.93%. Further, the parasite growth, % of DMSO control in experiment [4] stood at 3.86%. Moreover, in experiment [5], the parasite growth remaining, % of DMSO control (lower = more inhibition) was 3.9%.

For the compound `O=c1[nH]c(=O)n([C@H]2C[C@@H](O)[C@@H](CO)O2)cc1C=CBr`, the result in experiment [1] and in experiment [2] was inactive. Also, the max response in experiment [3] is 30.7% (inactive).

With `CN(C)c1ccc2cc(C(=O)N[C@@H](CCCN=C(N)CCl)C(=O)NCc3ccccc3)ccc2c1`, the remaining parasite growth % (stronger effect = lower value) in experiment [6] was 6.68%. Besides, in experiment [7], the activity, percent of control is 11.8%. Also, in experiment [8], the remaining proliferation (% of control), lower = more inhibition is -0.673%. The same compound returned a parasite growth, % of DMSO control in experiment [4] of 5.85%. Also, the parasite growth remaining, % of DMSO control (lower = more inhibition) in experiment [5] came to 8.25%.

As for `C#CCC(Cc1cnc2nc(N)nc(N)c2n1)c1ccc(C(=O)N[C@@H](CCC(=O)O)C(=O)O)cc1` (stereo not given in full), the max response in experiment [3] is 4% (inactive). Also, the parasite growth, % of DMSO control in experiment [4] was found to be 21.7%. The compound also displayed a parasite growth remaining, % of DMSO control (lower = more inhibition) in experiment [5] of 8.51%.

In experiment [4], `C#Cc1cccc(Nc2ncnc3cc(OCCOC)c(OCCO)cc23)c1` had a parasite growth, % of DMSO control of 6.81%.

As to `NC(=O)c1ncn([C@@H]2O[C@H](CO)[C@@H](O)[C@@H]2O)c1N`, the remaining parasite growth % (stronger effect = lower value) in experiment [6] is 94.2%. Also, the activity, percent of control in experiment [7] came out at 92.4%. In experiment [8], the remaining proliferation (% of control), lower = more inhibition came out at 92.9%. The parasite growth, % of DMSO control in experiment [4] amounted to 96.5%. For the same compound, the parasite growth remaining, % of DMSO control (lower = more inhibition) in experiment [5] turned out to be 91.5%.

With `Nc1ncn([C@@H]2O[C@H](CO)[C@@H](O)[C@@H]2O)c(=O)n1`, in experiment [6], the remaining parasite growth % (stronger effect = lower value) is 96.3%. In experiment [7], the activity, percent of control amounted to 90.8%. The remaining proliferation (% of control), lower = more inhibition in experiment [8] was found to be 89.3%. The parasite growth, % of DMSO control in experiment [4] amounted to 100%. Further, the parasite growth remaining, % of DMSO control (lower = more inhibition) in experiment [5] is 95.9%.

`COc1cc2c(cc1OC)[C@@H]1C(=O)c3ccc4c(c3O[C@@H]1CO2)C=CC(C)(C)O4`: the max response in experiment [3] is -5.53% (inactive). The remaining parasite growth % (stronger effect = lower value) in experiment [6] was determined as 39.1%. Also, the activity, percent of control in experiment [7] is 44.5%. For the same compound, in experiment [8], the remaining proliferation (% of control), lower = more inhibition amounted to 17.6%. This compound gave a parasite growth, % of DMSO control in experiment [4] of 45.9%. In experiment [5], this compound displayed a parasite growth remaining, % of DMSO control (lower = more inhibition) of 91.2%.

As for `Nc1ccn(C[C@@H](CO)OCP(=O)(O)O)c(=O)n1`, the max response in experiment [3] is 0.0749% (inactive).

Take `Cc1cncc2cccc(S(=O)(=O)N3CCCN(C(=O)CN)C[C@@H]3C)c12`: the parasite growth, % of DMSO control in experiment [4] worked out at 85.8%.
